Reference: the supplement of paper PMC6411743
± gives the standard deviation of the averaged measurements. About 6,500 targets were measured; listed, in parts, are those with the largest changes and a random draw of the rest.

Compound: Nc1ncnc2c1ncn2[C@@H]1O[C@H](COP(=O)(O)OP(=O)(O)OP(=O)(O)O)[C@@H](O)[C@H]1O [adenosine triphosphate]
Assay: NP40-soluble protein abundance relative to vehicle (solubility fold change) (ratio); higher = more soluble protein in presence of ATP
Conditions: concentration: 1mM
How it was run: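 Across three independent experiments, values are fold changes against the detergent-processed vehicle for each replicate, based on vsn-normalised intensities. The samples were Jurkat crude lysate treated with eight concentrations (0.1 to 10 mM) for 10 min at room temperature and then 3 min at 37 °C. Lysate was solubilised with 0.8% NP40 and benzonase, ultracentrifuged, and the supernatant analysed by TMT-labelled LC-MS/MS.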

Chain of UniProt Q7Z478 (Q7Z478 whole entry, one chain of several): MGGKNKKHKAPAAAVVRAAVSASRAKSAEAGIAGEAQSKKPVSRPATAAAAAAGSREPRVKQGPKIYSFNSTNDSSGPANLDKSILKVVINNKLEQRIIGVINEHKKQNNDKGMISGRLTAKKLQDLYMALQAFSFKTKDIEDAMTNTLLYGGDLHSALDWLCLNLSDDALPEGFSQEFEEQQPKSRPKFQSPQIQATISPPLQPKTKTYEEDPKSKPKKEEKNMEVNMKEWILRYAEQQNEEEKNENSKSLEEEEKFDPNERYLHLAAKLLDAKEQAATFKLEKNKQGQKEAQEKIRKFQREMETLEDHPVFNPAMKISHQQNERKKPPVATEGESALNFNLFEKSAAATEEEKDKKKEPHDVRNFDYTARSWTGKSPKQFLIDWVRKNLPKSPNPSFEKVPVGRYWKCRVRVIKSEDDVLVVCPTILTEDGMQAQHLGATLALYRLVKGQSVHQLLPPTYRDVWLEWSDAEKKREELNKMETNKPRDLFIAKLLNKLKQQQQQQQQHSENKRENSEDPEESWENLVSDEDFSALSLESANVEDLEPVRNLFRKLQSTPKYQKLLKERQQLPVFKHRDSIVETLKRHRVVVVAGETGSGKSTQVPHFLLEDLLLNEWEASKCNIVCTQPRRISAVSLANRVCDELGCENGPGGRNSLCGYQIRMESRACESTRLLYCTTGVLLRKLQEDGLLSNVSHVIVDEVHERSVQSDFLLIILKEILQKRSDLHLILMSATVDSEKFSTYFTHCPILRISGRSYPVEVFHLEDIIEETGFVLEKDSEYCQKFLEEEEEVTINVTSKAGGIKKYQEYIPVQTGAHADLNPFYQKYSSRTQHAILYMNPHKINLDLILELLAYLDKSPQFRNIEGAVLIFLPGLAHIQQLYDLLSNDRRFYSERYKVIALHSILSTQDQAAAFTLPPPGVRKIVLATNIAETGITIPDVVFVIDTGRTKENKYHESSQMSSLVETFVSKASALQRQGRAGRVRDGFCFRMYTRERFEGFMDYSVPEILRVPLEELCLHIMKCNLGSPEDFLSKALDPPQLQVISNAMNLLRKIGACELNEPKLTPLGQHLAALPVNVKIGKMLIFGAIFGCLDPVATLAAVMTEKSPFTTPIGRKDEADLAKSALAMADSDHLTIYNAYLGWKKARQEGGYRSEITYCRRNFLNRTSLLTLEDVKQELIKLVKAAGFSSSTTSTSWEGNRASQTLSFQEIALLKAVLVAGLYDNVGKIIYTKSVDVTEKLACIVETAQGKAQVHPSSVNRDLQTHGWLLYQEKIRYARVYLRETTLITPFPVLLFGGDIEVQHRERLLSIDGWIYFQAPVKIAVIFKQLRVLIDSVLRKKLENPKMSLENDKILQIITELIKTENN
Chain of UniProt Q03252 (Q03252 whole entry, one chain of several): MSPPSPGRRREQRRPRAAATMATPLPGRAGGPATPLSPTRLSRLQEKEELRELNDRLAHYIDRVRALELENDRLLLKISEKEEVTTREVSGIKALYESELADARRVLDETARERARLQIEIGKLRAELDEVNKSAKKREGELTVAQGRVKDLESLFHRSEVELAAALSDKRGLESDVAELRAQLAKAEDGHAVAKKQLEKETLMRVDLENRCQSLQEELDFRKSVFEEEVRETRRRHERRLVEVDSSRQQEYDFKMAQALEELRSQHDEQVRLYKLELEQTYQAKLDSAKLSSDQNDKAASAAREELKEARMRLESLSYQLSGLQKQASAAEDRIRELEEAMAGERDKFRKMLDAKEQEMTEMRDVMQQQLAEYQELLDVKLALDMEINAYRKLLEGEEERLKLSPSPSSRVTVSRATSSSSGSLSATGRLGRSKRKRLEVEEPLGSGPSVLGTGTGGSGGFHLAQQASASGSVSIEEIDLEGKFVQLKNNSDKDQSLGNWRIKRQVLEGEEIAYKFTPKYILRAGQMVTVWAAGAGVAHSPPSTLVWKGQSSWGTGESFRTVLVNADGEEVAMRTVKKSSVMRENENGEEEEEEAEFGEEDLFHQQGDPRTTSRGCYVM
Chain of UniProt O43169 (O43169 whole entry, one chain of several): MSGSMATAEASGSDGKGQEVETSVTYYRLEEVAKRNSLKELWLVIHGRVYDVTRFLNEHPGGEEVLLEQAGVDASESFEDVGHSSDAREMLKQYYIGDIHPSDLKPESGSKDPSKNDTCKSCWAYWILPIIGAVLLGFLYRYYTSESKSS
Chain of UniProt P78549 (P78549 whole entry, one chain of several): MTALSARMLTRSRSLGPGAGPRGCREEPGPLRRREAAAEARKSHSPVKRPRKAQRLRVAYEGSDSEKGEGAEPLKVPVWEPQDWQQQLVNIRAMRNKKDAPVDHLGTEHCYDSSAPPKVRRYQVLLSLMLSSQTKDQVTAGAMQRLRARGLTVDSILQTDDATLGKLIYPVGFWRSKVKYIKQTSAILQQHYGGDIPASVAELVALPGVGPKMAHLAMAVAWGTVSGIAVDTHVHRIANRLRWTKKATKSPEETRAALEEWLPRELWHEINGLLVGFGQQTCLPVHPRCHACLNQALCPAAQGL
Chain of UniProt O14929 (O14929 whole entry, looked up): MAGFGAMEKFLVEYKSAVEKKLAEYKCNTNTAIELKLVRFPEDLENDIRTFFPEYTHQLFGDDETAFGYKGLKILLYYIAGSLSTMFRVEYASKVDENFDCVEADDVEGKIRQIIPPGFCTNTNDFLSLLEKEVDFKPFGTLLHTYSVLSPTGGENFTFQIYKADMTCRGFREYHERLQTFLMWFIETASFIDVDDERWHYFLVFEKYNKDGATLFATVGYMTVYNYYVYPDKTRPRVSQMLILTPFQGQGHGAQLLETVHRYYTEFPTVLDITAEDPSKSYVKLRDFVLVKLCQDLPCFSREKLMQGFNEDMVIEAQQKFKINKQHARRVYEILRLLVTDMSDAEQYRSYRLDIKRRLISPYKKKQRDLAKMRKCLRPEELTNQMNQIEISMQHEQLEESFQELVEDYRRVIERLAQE
Chain of UniProt O00567 (O00567 whole entry): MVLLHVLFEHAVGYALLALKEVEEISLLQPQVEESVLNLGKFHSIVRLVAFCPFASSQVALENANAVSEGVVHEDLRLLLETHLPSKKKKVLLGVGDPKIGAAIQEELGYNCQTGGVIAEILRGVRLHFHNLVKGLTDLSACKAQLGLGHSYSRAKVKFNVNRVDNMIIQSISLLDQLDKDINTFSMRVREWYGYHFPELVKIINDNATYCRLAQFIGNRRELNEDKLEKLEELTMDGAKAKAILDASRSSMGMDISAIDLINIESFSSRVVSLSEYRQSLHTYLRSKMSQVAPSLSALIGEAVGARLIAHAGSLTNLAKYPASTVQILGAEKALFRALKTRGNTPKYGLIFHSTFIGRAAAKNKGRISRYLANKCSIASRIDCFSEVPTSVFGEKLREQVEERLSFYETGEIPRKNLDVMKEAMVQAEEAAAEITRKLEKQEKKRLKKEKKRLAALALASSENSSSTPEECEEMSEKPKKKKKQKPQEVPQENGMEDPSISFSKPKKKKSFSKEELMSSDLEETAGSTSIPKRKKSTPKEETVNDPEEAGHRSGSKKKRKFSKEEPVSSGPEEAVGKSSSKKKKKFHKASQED

Compared with UniProt O00560|O00560-2, DNAJC13 (UniProt O75165) is higher in NP40-soluble protein abundance: 0.95 ± 0.073 for the first, 1.15 ± 0.024 for the second.

DYNC1LI2 (UniProt O43237) and J3KNW7|Q9Y592|Q9Y592-2 (UniProt Q9Y592) are within error of each other in NP40-soluble protein abundance: 0.947 ± 0.049 for the first, 1.06 ± 0.072 for the second.

First: SLC25A20 (UniProt O43772)
Chain of UniProt O43772 (O43772 whole entry): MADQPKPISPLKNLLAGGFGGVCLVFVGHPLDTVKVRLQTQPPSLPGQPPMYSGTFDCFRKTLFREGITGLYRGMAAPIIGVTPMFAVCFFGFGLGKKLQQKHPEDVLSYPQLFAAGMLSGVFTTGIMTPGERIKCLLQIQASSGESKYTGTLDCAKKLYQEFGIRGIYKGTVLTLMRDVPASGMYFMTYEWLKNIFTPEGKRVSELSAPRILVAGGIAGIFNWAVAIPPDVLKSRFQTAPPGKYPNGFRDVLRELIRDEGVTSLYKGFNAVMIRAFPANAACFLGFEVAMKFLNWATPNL
Second: C9JLB7|Q96HP4 (UniProt Q96HP4)
The NP40-soluble protein abundance of the first is lower: 0.918 ± 0.088 for the first, 1.09 ± 0.083 for the second.

B1AJY7|O75832 (UniProt O75832) and A0A0A0MTC1|A0A0A0MTR7 (UniProt Q63HN8) are within error of each other in NP40-soluble protein abundance: 1 ± 0.082 for the first, 1.15 ± 0.14 for the second.

“H3BPD5|P78549|P78549-2|P78549-3 (UniProt P78549)” and J3KTD6|Q96GD4|Q96GD4-5 (UniProt Q96GD4) are within error of each other in NP40-soluble protein abundance: 1.12 ± 0.16 for the first, 1.37 ± 0.16 for the second.

Compared with A0A0C4DGQ5|P04632 (UniProt P04632), “A0A0G2JPT5|O75943|O75943-2 (UniProt O75943)” is higher in NP40-soluble protein abundance: 0.9315 ± 0.0081 for the first, 1.49 ± 0.28 for the second.

Compared with B7ZBA0|Q8NI27 (UniProt Q8NI27), A0A0C4DGB9|Q9H2U2 (UniProt Q9H2U2) is lower in NP40-soluble protein abundance: 1.52 ± 0.091 for the first, 0.971 ± 0.022 for the second.

E9PEN0|Q8WYH8|Q8WYH8-2 (UniProt Q8WYH8) and E7EUT5|P04406 (UniProt P04406) are within error of each other in NP40-soluble protein abundance: 1.15 ± 0.2 for the first, 1.01 ± 0.012 for the second.

B4DWF2|Q9UKS7|Q9UKS7-2 (UniProt Q9UKS7) and H0YNP8|Q99081-3|Q99081 (UniProt Q99081) are within error of each other in NP40-soluble protein abundance: 1.02 ± 0.062 for the first, 0.923 ± 0.056 for the second.

UniProt O43865 and “A0A0B4J2C3|P13693|Q5W0H4 (UniProt P13693)” are within error of each other in NP40-soluble protein abundance: 0.982 ± 0.1 for the first, 0.95 ± 0.025 for the second.

A0A0C4DGS0|P56556 (UniProt P56556) and J3KTE4|J3QR09|P84098 (UniProt P84098) are within error of each other in NP40-soluble protein abundance: 0.969 ± 0.066 for the first, 1.01 ± 0.053 for the second.

MED7 (UniProt O43513) and “M0QZM1|M0R019|P52272|P52272-2 (UniProt P52272)” are within error of each other in NP40-soluble protein abundance: 1.23 ± 0.3 for the first, 0.988 ± 0.037 for the second.

UniProt O00567 and E5RFJ1|Q96MF7 (UniProt Q96MF7) are the same in NP40-soluble protein abundance: 1.04 ± 0.038 for the first, 1.04 ± 0.053 for the second.

First: A8MT02|P14678|P14678-2|P14678-3 (UniProt P14678)
Second: H7C0H2|Q96EV2|H0Y3K4 (UniProt Q96EV2)
Chain of UniProt Q96EV2 (Q96EV2 whole entry, one chain of several): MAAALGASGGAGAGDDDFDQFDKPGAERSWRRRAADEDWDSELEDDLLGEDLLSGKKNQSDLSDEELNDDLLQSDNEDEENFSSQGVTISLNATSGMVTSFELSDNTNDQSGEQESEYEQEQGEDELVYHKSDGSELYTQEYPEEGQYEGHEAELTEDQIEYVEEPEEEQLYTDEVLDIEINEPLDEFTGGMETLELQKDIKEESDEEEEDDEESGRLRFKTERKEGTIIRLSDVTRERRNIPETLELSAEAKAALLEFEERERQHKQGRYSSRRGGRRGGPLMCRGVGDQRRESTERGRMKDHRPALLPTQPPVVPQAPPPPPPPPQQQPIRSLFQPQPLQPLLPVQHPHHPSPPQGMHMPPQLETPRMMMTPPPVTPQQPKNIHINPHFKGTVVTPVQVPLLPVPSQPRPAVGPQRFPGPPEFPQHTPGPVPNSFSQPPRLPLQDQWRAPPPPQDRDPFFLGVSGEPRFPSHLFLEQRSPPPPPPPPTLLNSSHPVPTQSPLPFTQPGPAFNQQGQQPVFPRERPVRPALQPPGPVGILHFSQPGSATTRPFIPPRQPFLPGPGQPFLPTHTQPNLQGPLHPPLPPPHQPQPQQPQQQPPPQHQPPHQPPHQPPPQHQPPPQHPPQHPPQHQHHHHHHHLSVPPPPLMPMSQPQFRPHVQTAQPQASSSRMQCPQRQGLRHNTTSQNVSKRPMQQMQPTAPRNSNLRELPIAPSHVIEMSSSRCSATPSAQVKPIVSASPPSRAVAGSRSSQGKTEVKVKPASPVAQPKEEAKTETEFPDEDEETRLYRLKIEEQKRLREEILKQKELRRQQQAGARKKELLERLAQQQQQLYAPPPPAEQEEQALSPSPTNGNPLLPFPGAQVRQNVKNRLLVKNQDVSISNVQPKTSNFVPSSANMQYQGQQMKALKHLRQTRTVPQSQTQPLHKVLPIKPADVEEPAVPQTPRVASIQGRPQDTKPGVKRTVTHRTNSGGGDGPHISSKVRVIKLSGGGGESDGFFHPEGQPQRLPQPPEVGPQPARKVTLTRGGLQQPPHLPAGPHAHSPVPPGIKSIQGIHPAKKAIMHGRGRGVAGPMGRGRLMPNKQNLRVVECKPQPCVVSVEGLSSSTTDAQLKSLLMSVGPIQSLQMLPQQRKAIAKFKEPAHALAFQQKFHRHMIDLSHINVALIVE
The NP40-soluble protein abundance of the first is higher: 1.22 ± 0.14 for the first, 0.963 ± 0.093 for the second.

H3BUX2|J3KNF8|O43169 (UniProt O43169) and I3L2M1|J3KNL2|Q8WYJ6 (UniProt Q8WYJ6) are within error of each other in NP40-soluble protein abundance: 0.964 ± 0.19 for the first, 0.941 ± 0.031 for the second.

UniProt A0FGR8-2|H7BXI1|A0FGR8-6 and E7EQI7|Q12768 (UniProt Q12768) are within error of each other in NP40-soluble protein abundance: 1 ± 0.026 for the first, 1.06 ± 0.1 for the second.

Compared with A0A087WYN9|Q7Z478 (UniProt Q7Z478), F8W057|Q9GZN1|Q9GZN1-2 (UniProt Q9GZN1) is lower in NP40-soluble protein abundance: 2.24 ± 0.062 for the first, 1.07 ± 0.034 for the second.

HAT1 (UniProt O14929) and J9JID7|Q03252 (UniProt Q03252) are within error of each other in NP40-soluble protein abundance: 1.01 ± 0.16 for the first, 1 ± 0.066 for the second.
